Source: PubChem
LGR2 inh = inhibitors of bursicon-induced Drosophila LGR2 receptor cAMP signaling. HEK293 LGR2, CRE-luciferase, bursicon-stimulated, 4 h. inhibition, % at 9.99 µM. hit rate 0.35% among 380,000. AID 720647;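 active = drop in luminescence signal, shown as inhibition above about 50% in the replicate tests, limit read from the data, passing the limit was not always enough; inconclusive = probably only some replicates passing the limit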;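 also: agonist challenge used bursicon conditioned medium at about half maximal strength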
TRPM1 prom inh = reduces MITF-dependent TRPM1 promoter luciferase signal; SK-MEL-5 TRPM1 promoter luciferase, 24 h; hit rate 0.83% among 330,000; inhibition, % at 12.5 µM;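 active = mean inhibition across replicates of 60% or more, whatever share of single replicates reaches that level; inconclusive = some that reach 60%, reason not given; inactive = mean inhibition across replicates below 60%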
LMP1 NFkB inh = reduces LMP1-driven NF-kappaB luciferase signal; LMP1-induced NF-kappaB luciferase reporter cells, luminescence; inhibition, % at 12.5 µM; hit rate 0.69% among 350,000; AID 504558; in the data active = inhibition above about 41%; inconclusive = no clear call, values can overlap the other calls;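 also: 0% = neutral control wells and 100% = reference inhibitor control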
PAX8 reporter = inhibitors of PAX8 transcriptional activity in RMG-I cells | RMG-I TPO-luciferase reporter, SteadyGlo, 24 h | inhibition, % at 12.6 µM | hit rate 1.2% among 360,000;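 active = mean replicate inhibition at least 60% with every replicate also reaching 60%; inconclusive = only one of the two criteria is met; inactive = mean below 60% and not all replicates reaching 60%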;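 also: luciferase light reporting Pax8 driven TPO promoter activity; plate controls were median of neutral control wells for no effect and mitoxantrone controls for full effect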
PGC1a acetyl inh = lowers PGC1a acetylation signal in U2OS cells. AlphaScreen anti-acetyl-lysine; with virally co-expressed GCN5 acetyltransferase. inhibition, % at 15.6 µM. hit rate 0.17% among 350,000. AID 651687;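 active = every replicate shows inhibition of at least 40%; inconclusive = mean inhibition at least 40% but some replicate below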;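 also: 0% = neutral control wells and 100% = positive control wells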
EWS-Fli inh = inhibitors of EWS/Fli oncoprotein transcriptional activity; A673 NR0B1-luciferase reporter, viability-normalised; inhibition, % at 12.6 µM; hit rate 0.67% among 350,000; AID 651661;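 active = mean inhibition of at least 50% after viability correction, with every replicate also passing that limit; inconclusive = mean reaches 50% but only one of two replicates passes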;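 also: firefly luciferase signal divided by Alamar Blue viability fluorescence both relative to DMSO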
* hit, by the source's call; u = inconclusive; x = no result shown. In the library only some 2.2% were active in any assay of this set; here they are far more common.

SMILES	LGR2 inh	TRPM1 prom inh	LMP1 NFkB inh	PAX8 reporter	PGC1a acetyl inh	EWS-Fli inh
C[C@@H]1CN([C@@H](C)CO)C(=O)c2c(c3ccccc3n2C)-c2ccccc2CO[C@H]1CN(C)S(=O)(=O)c1ccccc1F	16	x	x	84*	-27	17
Cc1ccc(C(=O)NC(NCC2CCCO2)C(Cl)(Cl)Cl)cc1 (centres undefined)	x	10	7	17	x	0
COc1ccc(NC(=O)Cn2c(=O)n(-c3ccc(CC(=O)NCc4ccco4)cc3)c(=O)c3ccccc32)cc1	-8	71*	4	38	-8	10
OCC1OC(n2cnc3c(NCc4ccccc4O)ncnc32)C(O)C1O (centres undefined)	18	59	38	109*	-16	-3
CN(C)CCn1cnc2c(c1=N)C(c1ccccc1)c1ccc3ccccc3c1O2 (centres undefined)	-2	93*	-16	-6	-13	21
COc1ccc(S(=O)(=O)/N=C2\C=C(Nc3ccc(O)cc3)C(=O)c3ccccc32)cc1	101*	99*	74*	108*	x	52*
Cc1ccc(-c2csc(=Nc3cccnc3)n2CCCN2CCCC2=O)cc1C	-4	21	3	10	x	x
Cc1noc(C)c1S(=O)(=O)Nc1ccc2c(c1)CC(=O)N([C@H](C)CO)C[C@H](C)[C@@H](CN(C)C(=O)Nc1ccc(F)cc1)O2	-6	x	x	1	3	-9
C[C@@H]1CN([C@@H](C)CO)C(=O)c2cc(NC(=O)Cn3cnnn3)ccc2O[C@H]1CN(C)Cc1ccc(Cl)c(Cl)c1	-4	x	x	-13	2	63*
Cc1ccc(-n2c(-c3ccccc3)c[n+]3c2CCC3)cc1	13	26	4	52	-6	20
Cc1ccc(S(=O)(=O)c2ccc([N+](=O)[O-])cn2)cc1	65*	91*	60*	111*	-68	61*
CC(=O)Nc1ccc2c(CSc3nnc(-c4cccnc4)n3-c3ccc(C)cc3C)cc(=O)oc2c1	-9	-2	5	1	x	x
C[C@H]1CCCCO[C@H](CN(C)S(=O)(=O)c2ccc(F)cc2)[C@@H](C)CN([C@@H](C)CO)C(=O)c2cc(NS(=O)(=O)c3ccc(Cl)cc3)ccc2O1	7	x	x	89*	-1	7
COc1ccc(OC)c(NC(=O)COc2coc(CN3CCc4ccccc43)cc2=O)c1	0	13	50*	16	x	5
Cc1c(N=Cc2ccc(O)c(Br)c2)cccc1[N+](=O)[O-]	3	-1	47*	11	-3	6
Cc1ccc(NC(=O)NC(=O)COc2ccc(Cl)cc2Cl)c(C)c1	-12	-16	-11	117*	0	-1
CN(C)C(=O)C[C@@H]1CC[C@@H](NC(=O)Nc2cccc(F)c2)[C@H](CO)O1	9	x	x	-3	0	-4
Fc1cccc(NCCc2c[nH]c3ccccc23)n1	-54	x	-15	-51	x	-12
COc1ccc(Nc2nc(N)nc(CCl)n2)cc1	-32	-66	-13	101*	5	44
Cc1ccc(S(=O)(=O)N(CC2CO2)c2ccccc2[N+](=O)[O-])cc1 (centres undefined)	0	-3	-3	7	79*	-9
CCCOc1cc(NCc2ccccc2)c2ncn(C(C)C)c2c1	20	-7	-30	25	x	9
CN(C)CCNc1ccc2ncn3c4ccc(O)cc4c(=O)c1c23	11	83*	35	64*	x	-6
O=C(NC1CCCCCCC1)c1cc(COc2ccc3ncccc3c2)on1	x	23	49*	-2	7	17
Cc1cc(NS(=O)(=O)c2ccc(NC(=O)COc3c(C)cc(Br)cc3C)cc2)no1	-15	3	2	6	85*	27
C[C@@H]1CCCCO[C@H](CN(C)Cc2ccc(Cl)c(Cl)c2)[C@@H](C)CN([C@H](C)CO)C(=O)c2cc(NS(=O)(=O)c3ccc(Cl)cc3)ccc2O1	-9	x	x	28	-5	1
SMILES	LGR2 inh	TRPM1 prom inh	LMP1 NFkB inh	PAX8 reporter	PGC1a acetyl inh	EWS-Fli inh
COc1ccccc1OCC(=O)Nc1cccc(S(=O)(=O)NC2=NCCCCC2)c1	4	2	5	5	-19	-1
O=C(C[C@H]1C[C@H]2c3cc(NS(=O)(=O)c4ccc(F)cc4)ccc3O[C@H]2[C@H](CO)O1)NCc1ccc(-c2ccccc2)cc1	30	x	x	84*	6	31
C[C@H]1CN([C@@H](C)CO)C(=O)c2cc(-c3ccccc3)cnc2O[C@H]1CN(C)Cc1cccnc1	0	x	x	x	4	-11
C#CCN(C[C@@H]1[C@@H](OC(=O)NCC2CCCCC2)[C@@H](OC(=O)NCC2CCCCC2)CN(C(=O)OC(C)C)N1C(=O)OC(C)C)S(=O)(=O)c1ccc(C)cc1	-1	x	-14	72*	12	11
C[C@@H]1CN([C@H](C)CO)S(=O)(=O)c2ccc(C#Cc3ccccc3)cc2O[C@H]1CN(C)C(=O)CN(C)C	15	x	x	x	-28	13
COCC(=O)Nc1ccc2c(c1)C(=O)N(C)C[C@H](OC)[C@@H](C)CN(Cc1cncnc1)[C@H](C)CO2	0	x	x	x	-13	-4
CCOC(=O)COc1ccc2ccccc2c1/C=C/[N+](=O)[O-]	105*	83*	12	15	x	22
COc1ccc(C(=O)Oc2c(CN3CCOCC3)cc(Cl)c3cccnc23)cc1	x	8	4	x	2	x
COc1ccc(C(=O)C(CN2CCOCC2)c2ccccc2)cc1F (centres undefined)	x	54	74*	x	114*	x
O=C(Nc1ccc2c(c1)OCO2)N[C@@H]1CC[C@H](CCNC(=O)C2CCOCC2)O[C@@H]1CO	-3	x	x	x	18	1
Cc1ccc(S(=O)(=O)N(C)C[C@@H]2OCCCC[C@@H](C)Oc3ccc(NC(=O)Nc4cccc5ccccc45)cc3C(=O)N([C@@H](C)CO)C[C@@H]2C)cc1	13	x	x	-13	2	-7
CCOC(=O)Cn1cc(/C=C/[N+](=O)[O-])c2ccccc21	15	9	5	17	0	-6
CN(C)c1ccc(-n2cccc2/C=C/[N+](=O)[O-])cc1	x	66*	-2	72*	9	20
C[C@@H]1CN([C@@H](C)CO)C(=O)c2cccc(NC(=O)Nc3ccc(F)cc3)c2O[C@H]1CN(C)S(=O)(=O)c1ccc(Cl)cc1	-3	x	x	-13	-1	-3
CCC(=O)Nc1cccc(-c2csc(-c3ccccc3)n2)c1	x	-3	-4	-14	x	9
C[C@H](CO)N1C[C@H](C)[C@@H](CN(C)C(=O)Nc2ccc(C(F)(F)F)cc2)Oc2c(NC(=O)C3CCOCC3)cccc2C1=O	-4	x	x	8	6	1
C[C@H](CO)N1C[C@H](C)[C@@H](CN(C)CC2CC2)Oc2ccc(NC(=O)CCCN(C)C)cc2C1=O	16	x	x	-28	11	9
CCN1[C@H](C(=O)N(C)C)[C@@H](CO)[C@@H]2Cn3c(ccc(C4=CCCCC4)c3=O)[C@@H]21	-3	x	x	x	x	8
